# The campaign covered roughly 53,000 sequences. About 3,700 (7%) were called active. Many of the other results were omitted from the sample, so actives are more common in it than they were. Values without a mark were called inactive.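 The calls were made as follows: active = gene knockdowns whose robust z-score for IL-1 alpha signal is at least 2 or at most -2, so actives lie on both sides; inactive = the rest.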
# Test: Components of the Cytosolic LPS Sensing Pathway: Gene Identification via Genome-wide siRNA Screen;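 also: robust z of the log signal after scaling to non-targeting control siRNA wells of the plate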
# Conditions: RAW264.7 macrophages, IL-1a HTRF, actives lie on both sides, screened at 100 nM (by protocol), cells primed 5 h with Pam3CSK4 first
# Procedure, shortened: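 Three distinct siRNAs per gene were tested singly at 100 nM in RAW264.7 macrophages. Following Pam3CSK4 priming and 24 hour LipidA transfection, IL-1a secretion was read by HTRF.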
row,Sequence,z-score
1,GGUGAACGAUGUCAACUUUTT against Dvl1,-0.545
2,GUCCCACUCAGGAGAAUUUTT against Lrrc61,0.917
3,GGAGCUGGUGUUGAGUGAGTT against Slfnl1,-1.81
4,GGGAAGGAUUUUUGAUGAUTT against Arfgap1,1.33
5,AAACUUGGCGUAUCAGGAATT against Gm3696,-1.45
6,GCUCUUAAAACCCACCUGATT against Gzf1,-1.97
7,GGAGAGUAAAACCAAUACATT against Fam76a,-0.0433
8,GCCCGUUCCACUUUUGGAGTT against Nedd1,2.2 (active)
9,GGUGAAGCAAAACGGAGGATT against H2-M10.1,0.512
10,GGAAGACCAAUAGUACUGCTT against Il1rn,-0.0282
11,GGAACUUCGUCAGUACAUUTT against Setdb1,5.77 (active)
12,GGUAAAGAAAUCCUUCAAATT against Syt6,2.1 (active)
13,CCCAUGGUCACUUAUAUAUTT against Jarid2,0.109
14,GGCCAAGGAUCCAUCUGUATT against Magee1,0.11
15,GUCACAGAAAGCUUAGUCCTT against Olfr427,-2.93 (active)
16,GGCUUUAAUGAAAUUAUGGTT against Asap2,1.4
17,GGAAACCUGAUUGCAUAUGTT against Nup37,-0.259
18,GGGAAAAUUCCAGAAUCGCTT against Musk,0.315
19,GCUAGUACUAUUACCUGCUTT against Enkd1,2.17 (active)
20,GGACCUCACAGAUUAUGGGTT against Ebi3,0.693
21,GCGUAUUUCCUUUCGGAGUTT against Exoc3,0.116
22,GGGUUGGAUAGAAUAUUGUTT against Xk,1.4

row,Sequence,z-score
1,GGUGAGGAGGAAAUCCUGCTT against Rdh10,-1.21
2,GGACCUAUGCAGCACUAAATT against Ppp1r11,1.73
3,CCUGUGAAAUACCAGCGUGTT against Rsl24d1,2.05 (active)
4,CCAUAAACGACGAAAUGAUTT against Usp11,0.189
5,GGUGCAAGAUAGUACGAUGTT against Gle1,-0.649
6,GGCUGAGGUUCGAGUGUAUTT against Rps6ka4,3.51 (active)
7,GCCAUGAUGCAUUAUGUAUTT against Haglr,-0.331
8,CCCAAAGAAUUAUGAGUGUTT against Gpr149,-0.678
9,GGACUGACUGGCUUCAUUGTT against Atl2,-2.52 (active)
10,GGAAGAUCAGCCAUACUAGTT against Klrb1f,2.12 (active)
11,GGCUCUAACUGUGAGAAGATT against Dll3,-2.44 (active)
12,GGUGGAUGCCUUGAAUAUGTT against 1700029P11Rik,-2.25 (active)
13,GGUUGACUAUACUGAAAAGTT against Prrc2a,-0.606
14,GCUAUGACCGGAGGUUCUATT against Morn5,0.555
15,CGCAUUUUCUCUCGAGCUUTT against Slc25a30,-0.34
16,CCAUGCAGCAAAUCGAGUUTT against Klk1b5,0.912
17,GGCUUUCAAGCUAACUGAUTT against Sf3b2,-2.39 (active)
18,GGACAAGAAGCCACUGACATT against Arrb1,2.2 (active)
19,GCUAAAGUGAGCAGCGGGATT against Gipc3,0.218
20,CGGGAAGUAAACAUUUCCATT against Rassf6,0.527
21,CCAGUGAUAACUCUCUUGUTT against A830039N20Rik,1.23
22,GGGCUCCUUCCUUGAAAAGTT against Dclre1c,0.365

row,Sequence,z-score
1,CAACCGUUGUGGCCAUGACTT against Olfr59,-0.332
2,CGUUCAUGUUGUAAGUAUCTT against Olfr1196,0.461
3,GGUGAUUGGUGUAAAAUCUTT against Gdi2,-1.15
4,GCGGCUCUUACGAGGUUUATT against Upk3a,0.024
5,GGCUGUAAUGACGAAUACATT against Naa25,0.764
6,GCAAAUGAGAGGUCUGUUGTT against Olfr1024,-2.52 (active)
7,GGUAUAAUUGGAAUUGUGATT against Morc1,-0.658
8,GGAGAUCCAGUUUUUUAACTT against Ndst1,0.566
9,GGUUAUGAAACUGAGAAAGTT against Mid2,-0.0195
10,GGAAUGUGAGCUUAUCAUATT against Tlr1,-0.965
11,GGAACCUUUCAGAAAUAUATT against Calhm5,-0.53
12,GGACCACAACACAAAUCUGTT against Fasl,1.49
13,GAAAUUUCCUAGAUGACUCTT against Vmn1r199,-0.447
14,GCUCACUAUGUAAAGAGAATT against Itpk1,0.807
15,GGAAAGUACCCUAGGAGUUTT against 4921509C19Rik,-1.6
16,CCUGAGAUUGGGAAAUUCUTT against Engase,2.02 (active)
17,GGGAGUAAAGAAAAUGUUATT against Atxn2,-0.112
18,CCACCCUCUUCAUAACAGUTT against Med27,-0.82
19,GCUGAUAAACCACUUGUGATT against Olfr1287,-0.804
20,GGAGGCUAUCAGAAGCAUCTT against C130021I20Rik,0.762
21,GCUACAGGAUAAGUCCAAUTT against Kpnb1,-2.01 (active)
22,GGAAAAUGGUUGGUACUUUTT against Vwc2,0.219

row,Sequence,z-score
1,GCACAUGCCAUACAACCAUTT against Fads1,0.655
2,GGUGCUGAUUACAGUAGAATT against Pcdhga10,2.01 (active)
3,GGAUUGGUUCAUGACCUGATT against Trim52,-0.814
4,CCCUUUAGCUUCCUAAUGUTT against Rhag,0.11
5,GGAUUAAAUCCGAAAAGCUTT against Tmem51,-2.36 (active)
6,GGACCUGGACCUUUUAGAGTT against Vegfb,1.34
7,GGAAAACAACGAAUUGCUCTT against Uri1,0.791
8,GGAAAGAAGAAACAUUCCUTT against Socs5,0.495
9,GGUUCAGCCAGAAUUUUCGTT against Lefty2,0.876
10,GCCUACAUUCACUCACUCCTT against Olfr1061,-0.016
11,GCCAAGUAAAACCAAAUGUTT against Ldlrad4,-1.85
12,CGCUCAUUUAGACAUAGAGTT against Ass1,0.686
13,CGAUGGCUUGGUUCCAUUUTT against Tcaf3,-0.0976
14,GGACCUUUCUCAACUACUATT against Edem2,-0.706
15,CCCUAUUGUCAAUAUUCUATT against Nr1h5,0.492
16,GGAAGAGGAAGAAAAAAAGTT against Iqcf4,-0.411
17,GGAAAUAUGUGUCCGCACUTT against Mfap2,-0.0699
18,GGUCUAUCGCUUGCUUUUUTT against Abca2,1.67
19,GGAUUAAGAAAGAAACAGGTT against Zfp438,-0.387
20,GGGUCCAAUAAACAUGUCUTT against B3galt4,0.234
21,GGAAAUCUCAGAAAUCAAATT against Pmf1,-1.15
22,GCUUCAGUGGCUACUCUUGTT against H2-M2,0.63

row,Sequence,z-score
1,GGCAGUAAAUAGUAAGAAATT against Ccr9,-0.716
2,GCCUCUUAAUGCUUUUGUATT against Sfxn1,-0.272
3,GGCCUUUUGGCUUUGAUCUTT against Hoxb1,-1.86
4,GCGAUGAUAAGUGCCUGGUTT against Stk31,-1.58
5,GGCCACUUGUCUCAUUGUGTT against Xlr4c,-1.93
6,GGCGGCCUAUAUGAGGUUCTT against Cftr,0.548
7,GGAUAUGCAGUGGAACUAUTT against Heph,-2.13 (active)
8,CCCUCAAUCUAACAGUGCATT against Dsg1b,0.75
9,GGGAUAGGGUUCAAUUAGGTT against Bcl2l13,0.231
10,GGUGCUGGAGAAGAACAUGTT against Map2k3,1.51
11,GGAUCCGUUUUGGUGGAAUTT against Enpp4,0.255
12,GGCUAACCGAAGCCAUCCUTT against Tceal9,0.969
13,GGCUAUGGCUUUUGUAUGUTT against Arpin,-0.0747
14,GGACACCUACCAAAAGUUATT against Cd9,0.432
15,UGAUGCUAAGACUGAACCATT against Olfr541,-1.14
16,GGCAAUGAUGAUCUCCUCUTT against Htra3,0.434
17,CCCUUGCUUGCUAAGAUUUTT against Scyl3,-0.684
18,GCCAUGUUAAAUUCUCUACTT against Poln,0.575
19,GGCUUGAAGUUCAUUUAUUTT against Nkiras2,-1.03
20,GGACACUUCCAAACUGACCTT against Tiparp,-1.43

# From PubChem BioAssay AID1508600 (Functional Genomics Laboratory (NCATS/FGL), 2020)
